Reference: publication PMC5540273 (PLoS ONE, 2017)
Where two headings read alike, the source gives them in different places.

Tests used:
AAK1 = settings: n = 1
ABL1-nonphosphorylated = settings: concentration: 1 μM, replicates: in singlicate; n = 1
ABL1-phosphorylated = settings: concentration: 1 μM, replicates: in singlicate; n = 1
ABL2 = settings: concentration: 1 μM, replicates: in singlicate; n = 1
ACVR1B = settings: concentration: 1 μM, replicates: in singlicate; n = 1
ACVR1 = settings: concentration: 1 μM, replicates: in singlicate; n = 1
ACVR2A = settings: concentration: 1 μM, replicates: in singlicate; n = 1
ACVR2B = settings: concentration: 1 μM, replicates: in singlicate; n = 1
ACVRL1 = settings: concentration: 1 μM, replicates: in singlicate; n = 1
ADCK3 = system: T1, ADCK3; settings: concentration: 1 μM, replicates: in singlicate; n = 1
T1 construct: gene CABC1

[1] = concentration: 1 μM, replicates: in singlicate
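Also: KINOMEscan kinase panel screen.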

Row | SMILES | %Inh (AAK1; [1]) [%] | %Inh (ABL1-nonphosphorylated) [%] | %Inh (ABL1-phosphorylated) [%] | %Inh (ABL2) [%] | %Inh (ACVR1B) [%] | %Inh (ACVR1) [%] | %Inh (ACVR2A) [%] | %Inh (ACVR2B) [%] | %Inh (ACVRL1) [%] | %Inh (ADCK3) [%] | %Inh (AAK1; 1 µM) [%]
1 | CC(C)NCC(Cc1ccccc1)NC(=O)c1cc(Br)c(-c2ccnc3[nH]ccc23)s1.Cl.Cl (stereo not drawn) [GSK1383281] | 25 | 0 | 14 | 5 | 0 | 0 | 0 | 0 | 0 | 14 | –
2 | COc1cc(Nc2ccnc3cc(-c4ccncc4)ccc23)cc(OC)c1OC.Cl [GW494610] | 0 | 97.9 | 99.4 | 93 | 86 | 99.5 | 0 | 54 | 88 | 98.6 | –
3 | CCNc1nccc(-c2c(-c3ccc(F)cc3)ncn2C2CCN(C)CC2)n1 | 20 | 30 | 7 | 0 | 0 | 0 | 0 | 0 | 0 | 12 | –
4 | CS(=O)(=O)c1cccc(CNc2nc(Nc3ccc4c(c3)CCC(=O)N4)ncc2C(F)(F)F)c1 | 21 | 54 | 16 | 0 | 0 | 0 | 0 | 0 | 0 | 0 | –
5 | COc1ccc(C)c(Nc2ccnc(Nc3ccc(-c4cnc[nH]4)cc3)n2)c1.Cl [GW784041] | 29 | 95.4 | 97.1 | 92.8 | 74 | 99 | 93.5 | 93.3 | 91.7 | 40 | –
6 | Cl.N#CCc1ccc(Nc2nccc(Nc3ccc(Oc4ccccc4)cc3)n2)cc1 [GW639905] | 7 | 0 | 9 | 13 | 0 | 26 | 100 | 0 | 0 | 6 | –
7 | Cc1ccc(O)cc1Nc1ccnc2ccc(C(C)(C)C)cc12 [GW856805] | 10 | 98.1 | 99.6 | 90.2 | 24 | 24 | 8 | 62 | 1 | 0 | –
8 | Nc1ncc(-c2ccc3nccc(-c4ccncc4)c3c2)cc1S(=O)(=O)N1CCCCC1 [GSK1693850] | 0 | 0 | 0 | 9 | 0 | 53 | 2 | 9 | 37 | 65 | –
9 | COc1cccc2c(-c3ccncc3)c(-c3ccc(F)cc3)nn12 [GW468513] | 10 | 0 | 0 | 5 | 76 | 31 | 0 | 3 | 3 | 43 | –
10 | Cc1nn2c(=O)cc(N3CCO[C@H](C)C3)nc2n1Cc1cccc(Cl)c1Cl [GSK2373693] | 1 | 0 | 0 | 14 | 22 | 0 | 14 | 0 | 0 | 15 | –
11 | COC(=O)Nc1nc2cc(Oc3ccc(NC(=O)Nc4cccc(SC)c4)cc3)ccc2[nH]1.Cl [GW697999] | 0 | 91.4 | 90.1 | 76 | 0 | 0 | 0 | 0 | 0 | 0 | –
12 | COc1cc(Nc2nccc(N3CCC(NC(=O)Nc4ccc5c(c4)OCO5)C3)n2)cc(OC)c1OC (stereo not drawn) [GSK1379766] | 66 | 0 | 0 | 0 | 0 | 11 | 0 | 0 | 0 | 0 | –
13 | O=C(O)C(F)(F)F.O=c1[nH]ccc2nc(N[C@@H]3CCNC3)nc(Nc3cc(Cl)cc(Cl)c3)c12 [GSK2188764] | – | 9 | 11 | 0 | 0 | 0 | 0 | 0 | 0 | 25 | 89
14 | Cc1ccc(NC(=O)c2ccnc(N3CCCCC3)c2)cc1-c1ccc(C(=O)NCC2CC2)cc1 [GW775610] | 0 | 55 | 0 | 54 | 0 | 0 | 0 | 0 | 0 | 0 | –
15 | Cc1cccc(Nc2nc(NCCN)ncc2C(N)=O)c1 [GSK1292139] | 78 | 5 | 28 | 0 | 0 | 0 | 0 | 0 | 0 | 5 | –
16 | COc1cccc(CC(=O)N2CCc3cc(-c4cn(C)c5ncnc(N)c45)ccc32)c1 [GSK2608899] | 18 | 57 | 4 | 30 | 14 | 0 | 0 | 61 | 19 | 2 | –
17 | O=C(O)C(F)(F)F.O=c1[nH]ccc2nc(N[C@@H]3CCNC3)nc(Nc3ccc4c(c3)S(=O)(=O)CC4)c12 [GSK2181306] | 87 | 53 | 66 | 26 | 0 | 15 | 0 | 3 | 0 | 14 | –

Row | SMILES | %Inh (AAK1; [1]) [%] | %Inh (ABL1-nonphosphorylated) [%] | %Inh (ABL1-phosphorylated) [%] | %Inh (ABL2) [%] | %Inh (ACVR1B) [%] | %Inh (ACVR1) [%] | %Inh (ACVR2A) [%] | %Inh (ACVR2B) [%] | %Inh (ACVRL1) [%] | %Inh (ADCK3) [%] | %Inh (AAK1; 1 µM) [%]
18 | Cc1ccc(NC(=O)c2ccc(Cl)c(Cl)c2)cc1-c1ccc(C(=O)Nc2ccncc2)cc1 [GSK1398460] | 8 | 26 | 4 | 41 | 0 | 6 | 0 | 2 | 0 | 9 | –
19 | CN(c1ccc(F)c(NC(=O)c2cccc(OC(C)(C)C#N)c2Cl)c1)c1ccc2nc(NC(=O)C3CC3)sc2n1 | 2 | 99 | 92.6 | 89 | 0 | 0 | 0 | 0 | 0 | 0 | –
20 | Cc1ccc(Nc2ccnc(Nc3ccc(C)c(F)c3)n2)cc1O.Cl [GW582868] | 0 | 3 | 47 | 70 | 0 | 88 | 53 | 92.9 | 62 | 14 | –
21 | COc1cc(Nc2nccc(N3CCC(NS(=O)(=O)c4ccc(NC(C)=O)cc4)CC3)n2)cc(OC)c1OC [GSK1379825] | 68 | 0 | 2 | 38 | 34 | 66 | 47 | 59 | 0 | 80 | –
22 | CN(c1ccc(NC(=O)N2CCN(CCCN3CCOCC3)CC2)cc1)c1ccnc(Nc2ccc(CS(C)(=O)=O)cc2)n1.Cl [GW830899] | 55 | 72 | 60 | 8 | 0 | 0 | 23 | 45 | 0 | 3 | –
23 | Nc1cccc(-c2ccc3c(N)n[nH]c3c2)c1 [GSK2193613] | 55 | 34 | 37 | 21 | 0 | 11 | 0 | 19 | 0 | 3 | –
24 | CC(=O)Nc1cn2nc(Oc3cccc(NC(=O)c4cccc(C(F)(F)F)c4)c3)ccc2n1 | 0 | 100 | 99.9 | 99.3 | 0 | 0 | 0 | 31 | 0 | 0 | –
25 | COc1ccc(C2=C(Nc3cccc(O)c3)C(=O)NC2=O)cc1 [SB-390766] | 20 | 0 | 0 | 13 | 0 | 0 | 0 | 0 | 0 | 0 | –
26 | Cc1ccc(-c2ccc3occ(-c4ccc(S(C)=O)cc4)c3c2)nn1 (stereo not drawn) | 15 | 35 | 29 | 0 | 7 | 0 | 0 | 0 | 20 | 0 | –
27 | CN(c1ccc(NC(=O)Nc2cccc(Cl)c2)cc1)c1ccnc(N)n1.Cl [GW830707] | 0 | 0 | 0 | 3 | 4 | 0 | 0 | 0 | 9 | 0 | –
28 | O=C(Nc1n[nH]c2cc(-c3cccs3)ccc12)C1CC1 [SB-731284] | 73 | 81 | 61 | 0 | 0 | 0 | 0 | 17 | 0 | 0 | –
29 | CNc1nccc(-c2ccc3c(N)n[nH]c3c2)n1 [GSK2206003] | 74 | 7 | 3 | 20 | 10 | 7 | 8 | 67 | 0 | 1 | –
30 | O=C(Nc1n[nH]c2nc(-c3cccc(O)c3)ccc12)C1CC1 [SB-711805] | 33 | 94.2 | 88 | 27 | 13 | 32 | 43 | 74 | 0 | 0 | –
31 | Cc1cc(-c2ccnc(Nc3cccc(C#N)c3)n2)cc(C)c1O [GSK1440913] | 79 | 25 | 1 | 37 | 0 | 96.5 | 8 | 88 | 17 | 35 | –
32 | N#Cc1cnc2cc(-c3cnc(CNCCN4CCOCC4)s3)ccc2c1Nc1ccc(Oc2ccccc2)cc1 [GW664114] | 31 | 97.4 | 49 | 58 | 0 | 0 | 0 | 0 | 0 | 0 | –
33 | Cc1ccc(NC(=O)c2cccc(N3CCCCC3)c2)cc1-c1ccc(C(=O)NCC2CC2)cc1 [GSK1917008] | 0 | 0 | 0 | 25 | 0 | 14 | 6 | 10 | 2 | 27 | –
